# Results published in PubChem BioAssay (NCATS).
# Inconclusive results are not listed. Where a call stands in place of a potency, no number is given. Active and inactive are the calls of the source. Calls come from the whole dose curve; as a rule, active = well fitted inhibition curve with a large enough effect; inconclusive = small, poorly fitted or top-dose-only effect; inactive = no such curve, though single readings can be large or run the other way.
# Molecular target: Aldehyde dehydrogenase 1A1 (Homo sapiens) (UniProt P00352)
# Experiment: qHTS for Inhibitors of the Aldehyde Dehydrogenase Family (ALDH1A1) Confirmatory screens (AID 2061316); note: nearly all actives have a fitted effect of over 65% in size
# Details: ALDH inhibition qHTS; series mostly up to 47.3 µM
row,SMILES,Potency
1,Cc1ccc(-c2ccccc2C=O)c(C)c1,inactive
2,COc1cccc(S(=O)(=O)NC2CCN(C#N)C2)c1 (centres undefined),inactive
3,C[C@@H](CO)Nc1cc2c(cc1[S+](=O)([O-])Nc1ccc(Cl)c(Cl)c1)CCC(=O)N2,inactive
4,O=C(NCC(=O)N1CCN(Cc2ccccc2)CC1)c1cccc(-c2ccsc2)c1,inactive
